# Tests used:
# Experiment in all cases: DAPPL (digital affinity profiling via proximity ligation, sequencing); 10 mM Tris-HCl pH 7.5, 50 mM NaCl, 1 mM DTT, 4% glycerol, room temperature, 30 min; GST-TFs on glutathione beads, 16-mer random dsDNA library, 0.1% formaldehyde crosslink after washing; high values mean tight binding
# Conditions in all cases: protein: recombinant; tags: N-terminal GST; dsDNA, one strand shown
# FEV = target: T1, FEV (Homo sapiens, UniProt Q99581 1-238)
# T1 sequence: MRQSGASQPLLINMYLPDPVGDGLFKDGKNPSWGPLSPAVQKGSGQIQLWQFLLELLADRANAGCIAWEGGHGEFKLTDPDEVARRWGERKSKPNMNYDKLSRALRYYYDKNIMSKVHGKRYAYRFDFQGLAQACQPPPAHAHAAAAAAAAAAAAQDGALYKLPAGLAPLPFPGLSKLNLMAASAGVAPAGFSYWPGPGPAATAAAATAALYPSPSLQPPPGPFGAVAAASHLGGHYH
# Summary of the method: (§1)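 A tag-only sample was pooled with DNA-barcoded human transcription factors that had been expressed in yeast as GST fusions and captured on glutathione beads. The pools were incubated for 30 min at room temperature with 200 nmole of a random double-stranded 16-mer DNA library in Tris/NaCl/DTT/glycerol buffer, then washed, crosslinked with 0.1% formaldehyde, proximity-ligated (BsaI/T4 ligase, 1 h, 37 °C), PCR-amplified and sequenced on an Illumina NextSeq500. Binding signal is each hexamer's read frequency for a factor divided by its frequency for the tag-only sample.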
# ETV5 = ETV5 (Homo sapiens, UniProt P41161 1-510)
# Summary of the method: as §1
# SPIC = target: T2, SPIC (Homo sapiens, UniProt Q8N5J4 1-248)
# T2 sequence: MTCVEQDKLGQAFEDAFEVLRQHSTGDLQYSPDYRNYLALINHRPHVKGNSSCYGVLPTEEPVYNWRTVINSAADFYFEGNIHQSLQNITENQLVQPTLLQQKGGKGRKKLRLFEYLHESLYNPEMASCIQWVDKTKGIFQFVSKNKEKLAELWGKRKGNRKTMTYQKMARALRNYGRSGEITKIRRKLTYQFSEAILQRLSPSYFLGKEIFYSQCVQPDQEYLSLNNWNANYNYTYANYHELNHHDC
# Summary of the method: as §1
# ELF4 = ELF4 (Homo sapiens, UniProt Q99607 1-663)
# Summary of the method: as §1
# ELK4 = target: T3, ELK4 (Homo sapiens, UniProt P28324-2 1-405)
# T3 sequence: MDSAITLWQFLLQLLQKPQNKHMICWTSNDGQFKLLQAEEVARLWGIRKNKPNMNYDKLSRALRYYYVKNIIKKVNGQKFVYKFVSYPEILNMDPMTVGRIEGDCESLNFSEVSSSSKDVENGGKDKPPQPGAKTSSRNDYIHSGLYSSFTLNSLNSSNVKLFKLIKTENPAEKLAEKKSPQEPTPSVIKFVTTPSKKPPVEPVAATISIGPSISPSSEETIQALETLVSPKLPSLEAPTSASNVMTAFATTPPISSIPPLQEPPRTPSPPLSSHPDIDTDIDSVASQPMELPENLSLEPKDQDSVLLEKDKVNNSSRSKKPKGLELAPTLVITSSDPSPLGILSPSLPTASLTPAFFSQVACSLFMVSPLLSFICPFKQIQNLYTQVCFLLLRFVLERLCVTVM
# Summary of the method: as §1
# ETV2 = target: T4, ETV2 (Homo sapiens, UniProt O00321 1-342)
# T4 sequence: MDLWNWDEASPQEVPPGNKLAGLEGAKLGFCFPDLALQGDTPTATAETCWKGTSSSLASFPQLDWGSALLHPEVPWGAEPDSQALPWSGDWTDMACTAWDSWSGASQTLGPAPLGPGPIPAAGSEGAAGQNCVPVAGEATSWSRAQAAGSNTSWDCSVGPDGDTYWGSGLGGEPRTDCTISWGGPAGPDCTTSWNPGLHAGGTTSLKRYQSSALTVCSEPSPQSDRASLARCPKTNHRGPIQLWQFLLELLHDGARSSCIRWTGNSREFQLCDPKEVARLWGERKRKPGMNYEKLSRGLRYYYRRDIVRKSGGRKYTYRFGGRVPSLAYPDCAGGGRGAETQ
# Summary of the method: as §1
# ELF3 = target: T5, ELF3 (Homo sapiens, UniProt P78545 1-371)
# T5 sequence: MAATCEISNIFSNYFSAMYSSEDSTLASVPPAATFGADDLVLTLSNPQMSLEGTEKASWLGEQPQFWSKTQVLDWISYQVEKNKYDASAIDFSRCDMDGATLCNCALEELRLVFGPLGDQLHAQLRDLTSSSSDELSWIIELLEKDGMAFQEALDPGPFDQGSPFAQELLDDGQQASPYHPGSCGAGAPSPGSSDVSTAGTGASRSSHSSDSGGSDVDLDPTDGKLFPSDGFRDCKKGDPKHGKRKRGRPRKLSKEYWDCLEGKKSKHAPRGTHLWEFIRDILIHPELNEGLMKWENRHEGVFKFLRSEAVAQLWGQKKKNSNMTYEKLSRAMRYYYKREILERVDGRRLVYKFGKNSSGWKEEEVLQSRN
# Summary of the method: as §1
# CRX = CRX (Homo sapiens, UniProt O43186 1-299)
# Summary of the method: as §1
# ETV1 = ETV1 (Homo sapiens, UniProt P50549 1-477)
# Summary of the method: as §1
# ERF = target: T6, ERF (Homo sapiens, UniProt P50548 1-548)
# T6 sequence: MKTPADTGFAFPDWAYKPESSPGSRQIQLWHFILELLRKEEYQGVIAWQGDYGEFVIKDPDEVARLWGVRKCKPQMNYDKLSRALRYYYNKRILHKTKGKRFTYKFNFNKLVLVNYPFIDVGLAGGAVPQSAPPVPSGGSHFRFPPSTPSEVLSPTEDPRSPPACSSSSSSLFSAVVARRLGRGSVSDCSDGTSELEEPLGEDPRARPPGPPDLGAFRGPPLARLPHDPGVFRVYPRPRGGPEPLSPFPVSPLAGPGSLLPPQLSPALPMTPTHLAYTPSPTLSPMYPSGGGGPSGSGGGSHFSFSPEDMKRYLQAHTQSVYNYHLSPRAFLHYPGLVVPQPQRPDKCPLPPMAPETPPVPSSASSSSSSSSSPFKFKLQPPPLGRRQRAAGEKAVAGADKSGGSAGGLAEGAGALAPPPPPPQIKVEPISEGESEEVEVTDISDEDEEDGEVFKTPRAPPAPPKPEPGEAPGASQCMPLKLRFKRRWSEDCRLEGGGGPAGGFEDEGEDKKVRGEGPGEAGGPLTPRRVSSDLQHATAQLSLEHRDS
# Summary of the method: as §1
# ETV3L = target: T7, ETV3L (Homo sapiens, UniProt Q6ZN32 1-361)
# T7 sequence: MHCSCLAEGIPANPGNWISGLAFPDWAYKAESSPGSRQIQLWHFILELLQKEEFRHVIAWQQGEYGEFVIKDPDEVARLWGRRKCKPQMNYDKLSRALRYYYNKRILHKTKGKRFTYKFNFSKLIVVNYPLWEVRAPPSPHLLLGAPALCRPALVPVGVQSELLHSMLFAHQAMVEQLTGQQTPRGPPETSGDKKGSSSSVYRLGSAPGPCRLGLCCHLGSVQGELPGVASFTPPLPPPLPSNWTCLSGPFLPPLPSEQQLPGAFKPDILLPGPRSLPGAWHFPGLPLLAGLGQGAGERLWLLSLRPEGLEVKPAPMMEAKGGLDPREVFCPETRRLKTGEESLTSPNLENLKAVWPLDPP
# Summary of the method: as §1
# ETS2 = target: T8, ETS2 (Homo sapiens, UniProt P15036 1-469)
# T8 sequence: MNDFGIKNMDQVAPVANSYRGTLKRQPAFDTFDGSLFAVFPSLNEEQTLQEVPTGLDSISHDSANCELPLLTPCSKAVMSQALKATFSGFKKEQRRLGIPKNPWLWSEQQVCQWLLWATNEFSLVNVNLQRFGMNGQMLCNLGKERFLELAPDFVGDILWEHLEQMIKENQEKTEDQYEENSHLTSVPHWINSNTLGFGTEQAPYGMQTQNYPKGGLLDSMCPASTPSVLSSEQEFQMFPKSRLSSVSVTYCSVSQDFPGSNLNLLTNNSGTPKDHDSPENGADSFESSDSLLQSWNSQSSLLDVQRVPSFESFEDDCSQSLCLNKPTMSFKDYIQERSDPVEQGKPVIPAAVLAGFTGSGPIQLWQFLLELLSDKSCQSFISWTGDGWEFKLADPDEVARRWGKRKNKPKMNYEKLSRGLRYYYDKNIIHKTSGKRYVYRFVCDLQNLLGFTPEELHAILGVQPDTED
# Summary of the method: as §1
# SPDEF = target: T9, SPDEF (Homo sapiens, UniProt O95238 1-335)
# T9 sequence: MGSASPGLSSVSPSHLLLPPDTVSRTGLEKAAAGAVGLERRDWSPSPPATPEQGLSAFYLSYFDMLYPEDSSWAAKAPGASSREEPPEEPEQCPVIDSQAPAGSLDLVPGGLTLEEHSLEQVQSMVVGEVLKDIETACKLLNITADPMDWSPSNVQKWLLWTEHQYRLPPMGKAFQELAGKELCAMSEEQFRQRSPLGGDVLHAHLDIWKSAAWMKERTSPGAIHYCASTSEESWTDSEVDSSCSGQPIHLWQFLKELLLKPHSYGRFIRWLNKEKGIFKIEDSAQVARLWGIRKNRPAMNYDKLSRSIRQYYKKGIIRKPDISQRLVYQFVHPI
# Summary of the method: as §1
# ETV7 = target: T10, ETV7 (Homo sapiens, UniProt Q9Y603 1-341)
# T10 sequence: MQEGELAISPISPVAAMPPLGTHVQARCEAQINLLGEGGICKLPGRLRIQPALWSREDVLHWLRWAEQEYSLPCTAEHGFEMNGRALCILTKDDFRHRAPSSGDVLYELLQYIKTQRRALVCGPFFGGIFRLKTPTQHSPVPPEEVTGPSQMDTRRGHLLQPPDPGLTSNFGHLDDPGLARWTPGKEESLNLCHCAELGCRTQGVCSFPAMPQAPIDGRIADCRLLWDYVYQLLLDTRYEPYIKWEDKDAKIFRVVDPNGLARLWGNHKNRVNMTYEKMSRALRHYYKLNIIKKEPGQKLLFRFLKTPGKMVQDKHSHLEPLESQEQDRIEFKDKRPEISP
# Summary of the method: as §1
# ELF5 = target: T11, ELF5 (Homo sapiens, UniProt Q9UKW6-2 1-255)
# T11 sequence: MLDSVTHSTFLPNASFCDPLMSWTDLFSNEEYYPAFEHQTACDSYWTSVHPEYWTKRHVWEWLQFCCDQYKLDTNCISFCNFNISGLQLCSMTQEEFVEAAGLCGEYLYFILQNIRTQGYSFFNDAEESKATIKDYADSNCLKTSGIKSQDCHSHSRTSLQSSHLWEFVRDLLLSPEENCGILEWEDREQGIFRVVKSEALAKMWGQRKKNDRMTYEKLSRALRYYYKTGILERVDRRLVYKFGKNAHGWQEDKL
# Summary of the method: as §1
# ETV3 = target: T12, ETV3 (Homo sapiens, UniProt P41162-2 1-143)
# T12 sequence: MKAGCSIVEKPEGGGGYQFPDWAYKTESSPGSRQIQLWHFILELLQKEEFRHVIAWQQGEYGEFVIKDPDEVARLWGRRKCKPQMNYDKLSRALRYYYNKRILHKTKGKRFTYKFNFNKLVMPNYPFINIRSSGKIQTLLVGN
# Summary of the method: as §1
# ETV6 = ETV6 (Homo sapiens, UniProt P41212 1-452)
# Summary of the method: as §1
# Chain of ETV1 (P50549 whole entry): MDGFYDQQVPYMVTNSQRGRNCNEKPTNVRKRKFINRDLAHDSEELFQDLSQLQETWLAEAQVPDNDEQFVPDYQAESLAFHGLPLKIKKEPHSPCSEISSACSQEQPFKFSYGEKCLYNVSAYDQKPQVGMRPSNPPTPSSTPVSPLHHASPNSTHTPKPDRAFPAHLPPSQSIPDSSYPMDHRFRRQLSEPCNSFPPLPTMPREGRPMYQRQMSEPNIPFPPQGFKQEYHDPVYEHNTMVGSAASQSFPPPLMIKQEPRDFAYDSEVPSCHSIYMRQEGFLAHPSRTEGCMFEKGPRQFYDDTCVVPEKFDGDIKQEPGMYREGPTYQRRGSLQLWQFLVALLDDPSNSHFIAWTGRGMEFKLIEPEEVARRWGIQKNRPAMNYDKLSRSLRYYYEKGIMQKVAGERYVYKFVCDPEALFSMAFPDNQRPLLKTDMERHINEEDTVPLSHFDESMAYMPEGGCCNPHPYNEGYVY
# Chain of ELF4 (Q99607 whole entry): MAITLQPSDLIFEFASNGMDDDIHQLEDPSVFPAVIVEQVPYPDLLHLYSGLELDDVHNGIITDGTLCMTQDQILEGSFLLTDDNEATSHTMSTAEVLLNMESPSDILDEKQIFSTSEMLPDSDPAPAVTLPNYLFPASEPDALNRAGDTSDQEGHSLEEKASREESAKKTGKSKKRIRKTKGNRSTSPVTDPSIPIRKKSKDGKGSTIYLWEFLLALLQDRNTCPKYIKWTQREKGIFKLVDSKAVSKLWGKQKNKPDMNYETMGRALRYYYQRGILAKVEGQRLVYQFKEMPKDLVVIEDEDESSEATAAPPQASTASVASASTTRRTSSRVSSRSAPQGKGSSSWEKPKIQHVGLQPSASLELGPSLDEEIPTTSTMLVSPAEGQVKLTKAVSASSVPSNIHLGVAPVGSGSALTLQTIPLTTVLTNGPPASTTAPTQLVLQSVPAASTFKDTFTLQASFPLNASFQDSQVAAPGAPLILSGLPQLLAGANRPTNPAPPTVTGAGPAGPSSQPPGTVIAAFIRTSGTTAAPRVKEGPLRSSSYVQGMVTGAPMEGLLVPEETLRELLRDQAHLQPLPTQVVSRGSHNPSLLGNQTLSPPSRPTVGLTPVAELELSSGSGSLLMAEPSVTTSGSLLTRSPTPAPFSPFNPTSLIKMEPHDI
# Chain of ETV6 (P41212 whole entry): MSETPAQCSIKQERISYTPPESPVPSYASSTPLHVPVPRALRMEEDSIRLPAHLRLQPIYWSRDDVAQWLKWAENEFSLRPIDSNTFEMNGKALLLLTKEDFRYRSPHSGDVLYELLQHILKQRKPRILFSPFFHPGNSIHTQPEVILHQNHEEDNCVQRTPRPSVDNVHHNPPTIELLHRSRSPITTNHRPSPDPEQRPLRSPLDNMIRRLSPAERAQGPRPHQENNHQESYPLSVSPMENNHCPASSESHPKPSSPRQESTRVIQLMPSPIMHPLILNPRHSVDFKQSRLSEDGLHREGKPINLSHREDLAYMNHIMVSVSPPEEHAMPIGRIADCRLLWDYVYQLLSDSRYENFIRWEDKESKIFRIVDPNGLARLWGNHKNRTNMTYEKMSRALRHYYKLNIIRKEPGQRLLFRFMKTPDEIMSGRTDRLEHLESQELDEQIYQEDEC
# Chain of ETV5 (P41161 whole entry): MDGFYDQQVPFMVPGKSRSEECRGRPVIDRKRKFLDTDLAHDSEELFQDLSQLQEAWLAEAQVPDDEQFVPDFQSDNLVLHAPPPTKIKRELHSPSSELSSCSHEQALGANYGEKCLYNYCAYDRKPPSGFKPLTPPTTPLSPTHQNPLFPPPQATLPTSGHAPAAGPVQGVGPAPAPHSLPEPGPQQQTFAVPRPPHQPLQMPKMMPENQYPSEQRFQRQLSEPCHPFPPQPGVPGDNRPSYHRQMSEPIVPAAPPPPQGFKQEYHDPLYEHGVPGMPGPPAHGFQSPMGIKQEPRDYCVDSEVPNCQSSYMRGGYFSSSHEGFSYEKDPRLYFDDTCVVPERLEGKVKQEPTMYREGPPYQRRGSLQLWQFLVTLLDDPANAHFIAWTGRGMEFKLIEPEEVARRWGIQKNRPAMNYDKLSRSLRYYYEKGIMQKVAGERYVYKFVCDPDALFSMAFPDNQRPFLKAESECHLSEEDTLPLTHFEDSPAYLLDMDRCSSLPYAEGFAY
# Chain of CRX (O43186 whole entry): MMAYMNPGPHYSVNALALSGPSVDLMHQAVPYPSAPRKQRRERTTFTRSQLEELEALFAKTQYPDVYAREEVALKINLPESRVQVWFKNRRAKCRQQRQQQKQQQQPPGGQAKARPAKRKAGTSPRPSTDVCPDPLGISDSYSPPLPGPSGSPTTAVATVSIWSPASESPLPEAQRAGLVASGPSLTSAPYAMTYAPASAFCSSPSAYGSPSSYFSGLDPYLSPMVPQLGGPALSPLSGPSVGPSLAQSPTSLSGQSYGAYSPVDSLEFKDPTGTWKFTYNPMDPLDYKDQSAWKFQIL
Sequence,binding signal (FEV),binding signal (ETV5),binding signal (SPIC),binding signal (ELF4),binding signal (ELK4),binding signal (ETV2),binding signal (ELF3),binding signal (CRX),binding signal (ETV1),binding signal (ERF),binding signal (ETV3L),binding signal (ETS2),binding signal (SPDEF),binding signal (ETV7),binding signal (ELF5),binding signal (ETV3),binding signal (ETV6)
CCCTTG,"1.16 fold enrichment (6-mer frequency, TF over GST control)","1.11 fold enrichment (6-mer frequency, TF over GST control)","1.26 fold enrichment (6-mer frequency, TF over GST control)","1.25 fold enrichment (6-mer frequency, TF over GST control)","1.2 fold enrichment (6-mer frequency, TF over GST control)","1.23 fold enrichment (6-mer frequency, TF over GST control)","1.19 fold enrichment (6-mer frequency, TF over GST control)","1.01 fold enrichment (6-mer frequency, TF over GST control)","1.19 fold enrichment (6-mer frequency, TF over GST control)","1.24 fold enrichment (6-mer frequency, TF over GST control)","1.08 fold enrichment (6-mer frequency, TF over GST control)","1.16 fold enrichment (6-mer frequency, TF over GST control)","1.28 fold enrichment (6-mer frequency, TF over GST control)","1.18 fold enrichment (6-mer frequency, TF over GST control)","1.1 fold enrichment (6-mer frequency, TF over GST control)","1.13 fold enrichment (6-mer frequency, TF over GST control)","1.17 fold enrichment (6-mer frequency, TF over GST control)"
CAACTG,"1.14 fold enrichment (6-mer frequency, TF over GST control)","1.11 fold enrichment (6-mer frequency, TF over GST control)","1.13 fold enrichment (6-mer frequency, TF over GST control)","1.07 fold enrichment (6-mer frequency, TF over GST control)","1.21 fold enrichment (6-mer frequency, TF over GST control)","1.23 fold enrichment (6-mer frequency, TF over GST control)","1.26 fold enrichment (6-mer frequency, TF over GST control)",,"1.19 fold enrichment (6-mer frequency, TF over GST control)","1.18 fold enrichment (6-mer frequency, TF over GST control)","1.17 fold enrichment (6-mer frequency, TF over GST control)","1.13 fold enrichment (6-mer frequency, TF over GST control)","1.08 fold enrichment (6-mer frequency, TF over GST control)","1.06 fold enrichment (6-mer frequency, TF over GST control)","1.08 fold enrichment (6-mer frequency, TF over GST control)","1.16 fold enrichment (6-mer frequency, TF over GST control)","1.12 fold enrichment (6-mer frequency, TF over GST control)"
